# Assay results: the supplement of paper PMC6518042
# Unmarked numbers belong to inactive results.
# Tested on: Pectobacterium parmentieri SCC3193
# Assay: DuctApe activity index (growth/respiration on compound as sole nutrient source, blank-subtracted) (activity index (0-3)); higher = stronger utilization of the compound, active = 3 or more
# Conditions: nutrient role (plate category): carbon
# Experimental: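 Biolog Phenotype Microarray plates PM1, PM2A (carbon), PM3 (nitrogen) and PM4 (phosphorus/sulfur) inoculated with P. parmentieri SCC3193 in M9-C minimal salts medium with Biolog dye A, and read in the OmniLog for 46 h. Each well was tested in triplicate and the experiment was run twice. DuctApe computed a blank-subtracted activity index (AV, 0-3) from the mean curves; growth is positive at AV >= 3 and negative at AV <= 2.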
row,SMILES,DuctApe activity index
1,NCCCC[C@H](N)C(=O)O [L-Lysine],0
2,O=C[C@H](O)[C@@H](O)[C@H](O)[C@H](O)COP(=O)(O)O [D-Glucose-6-Phosphate],3 (active)
3,CC(=O)CC(=O)O [Acetoacetic acid],0
4,C/C(=C/C(=O)O)C(=O)O [Citraconic acid],0
5,O=C(O)[C@@H]1CCCN1 [L-Proline],0
6,O=P(O)(O)O[C@H]1O[C@H](CO)[C@@H](O)[C@H](O)[C@H]1O [D-Glucose-1-Phosphate],0
7,C/C=C/C=C/C(=O)O [Sorbic acid],0
8,CC(O)(CC(=O)O)C(=O)O (stereo not given) [Citramalic acid],0
9,OC[C@@H](O)C(O)[C@H](O)CO [D-Arabitol],0
10,CO[C@H]1O[C@H](CO)[C@H](O)[C@H](O)[C@H]1O [a-Methyl-D-Galactoside],3 (active)
11,OCC1(O)OC[C@@H](O)[C@@H](O)[C@H]1O (stereo partly drawn) [D-Psicose],3 (active)
12,OCC(O)CO [Glycerol],3 (active)
13,CC(C)C[C@H](N)C(=O)O [L-Leucine],1
14,NCCCC(=O)O [g-Amino-N-Butyric acid],0
15,CO[C@H]1O[C@H](CO)[C@@H](O)[C@H](O)[C@H]1O [a-Methyl-D-Glucoside],0
16,NCC(=O)O [Glycine],0
17,C[C@@H](O)[C@H](N)C(=O)O [L-Threonine],0
18,N[C@@H](CC(=O)O)C(=O)O [L-Aspartic acid],3 (active)
19,C[C@H](O)C(=O)O [L-Lactic acid],2
20,OC[C@H]1O[C@H](OC[C@H]2O[C@H](O[C@H]3[C@H](O)[C@@H](O)[C@@H](O)O[C@@H]3CO)[C@H](O)[C@@H](O)[C@@H]2O[C@H]2O[C@H](CO)[C@@H](O)[C@H](O)[C@H]2O)[C@H](O)[C@@H](O)[C@@H]1O [Glycogen],0
21,NCC(=O)N[C@@H](CCC(=O)O)C(=O)O,0

# Same assay, conditions: nutrient role (plate category): nitrogen
row,SMILES,DuctApe activity index
1,N[C@@H]1C(O)O[C@H](CO)[C@@H](O)[C@@H]1O (stereo partly drawn) [D-Mannosamine],2
2,NCCCC[C@H](N)C(=O)O [L-Lysine],0
3,O=C(O)[C@@H]1CCCN1 [L-Proline],0
4,CC(C)C[C@H](N)C(=O)O [L-Leucine],0
5,NCCCC(=O)O [g-Amino-N-Butyric acid],1
6,NCC(=O)O [Glycine],0
7,C[C@@H](O)[C@H](N)C(=O)O [L-Threonine],0
8,N[C@@H](CC(=O)O)C(=O)O [L-Aspartic acid],0
9,Nc1nc2c(ncn2[C@@H]2O[C@H](CO)[C@@H](O)[C@H]2O)c(=O)[nH]1 [Guanosine],0
10,NCC(=O)N[C@@H](CCC(=O)O)C(=O)O,1

# Same assay, conditions: nutrient role (plate category): phosphate & sulphur
row,SMILES,DuctApe activity index
1,O=C[C@H](O)[C@@H](O)[C@H](O)[C@H](O)COP(=O)(O)O [D-Glucose-6-Phosphate],2
2,O=P(O)(O)OC(CO)CO [b-Glycerol Phosphate],2
3,O=C(O)C(CO)OP(=O)(O)O [D-2-Phospho-Glyceric acid],2
4,O=P(O)(O)O[C@H]1O[C@H](CO)[C@@H](O)[C@H](O)[C@H]1O [D-Glucose-1-Phosphate],1
5,Cc1cn([C@H]2C[C@H](OP(=O)(O)O)[C@@H](CO)O2)c(=O)[nH]c1=O [Thymidine 3`-Monophosphate],2
6,O=P(O)(O)O[C@H]1[C@H](OP(=O)(O)O)[C@@H](OP(=O)(O)O)[C@H](OP(=O)(O)O)[C@@H](OP(=O)(O)O)[C@H]1OP(=O)(O)O [Inositol Hexaphosphate],0
7,NCCOP(=O)(O)O [O-Phosphoryl-Ethanolamine],1
8,Nc1ccn([C@@H]2O[C@H](CO)[C@@H](OP(=O)(O)O)[C@H]2O)c(=O)n1 [Cytidine 3`-Monophosphate],2
9,N[C@@H](CS(=O)O)C(=O)O [L-Cysteine Sulfinic acid],0
